Compound activity as filed in PubChem BioAssay.
DT40 TDP1 no CPT: qHTS for Inhibitors of human tyrosyl-DNA phosphodiesterase 1 (TDP1): qHTS in cells in absence of CPT; Potency, µM (series often up to 46.2 µM), without a hit: top-dose activity change, negative = growth inhibition, hits mostly inhibitors; AID 686978, 2013; 420,000 tested, 15% active; DT40 Tdp1-/- hTDP1 cells, no CPT, ATP luminescence, 48 h; note: nearly all actives have a fitted effect of over 55% in size
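Growth of hTDP1-complemented DT40 Tdp1-knockout cells is measured by ATP luminescence after at least 48 hr compound exposure at 37 °C, with DMSO substituting for the 20 nM CPT used in the parallel screen.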
KB-3-1 cytotox: kills parental KB-3-1 adenocarcinoma cells; 400,000 tested, 1.4% active; AID 1347075; Potency, µM (series often up to 46.1 µM), actives largely listed as cytotoxic; KB-3-1 viability, CellTiter-Glo ATP luminescence, 72 h; note: nearly all actives have a fitted effect of over 60% in size
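Using CellTiter-Glo luminescence, growth of non-resistant KB-3-1 adenocarcinoma cells is assessed 72 h after pin-tool compound addition at 37 °C. Normalized responses across the concentration series yield fitted curves.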
HT1080 IDH1KD tx: HT-1080 IDH1 knockdown cell toxicity (counter line). Potency, µM (doses to about 46.1 µM), for the others: at the highest dose activity, negative = toxicity, usual class: cytotoxic. 360,000 tested, 2% active. AID 686971. HT-1080 IDH1 knockdown viability, ATP luminescence, 48 h;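 note: 0% = DMSO wells and -100% = cell-free medium wells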
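In this qHTS, HT-1080 cells depleted of IDH1 are exposed for 48 h at 37 °C to compound titrations. Toxicity is scored from CellTiter-Glo luminescence, with DMSO as full viability and medium alone as none.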
HT1080NT lethal: kills 2HG-producing HT-1080-NT fibrosarcoma cells. HT-1080-NT fibrosarcoma viability, CellTiter-Glo ATP luminescence, 48 h. Potency, µM (series often up to 46.1 µM), for inactives: at the top dose activity, negative = less viability, hits mostly cytotoxic. 360,000 tested, 1.6% active;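 note: NT is the 2HG producing partner of a matched IDH1 knockdown line; 0% = DMSO-treated cells and -100% = media-only wells without cells; nearly all actives have a fitted effect of over 55% in size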
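Luminescent CellTiter-Glo readout after 48 hours of compound exposure at 37 degrees C defined viability of HT-1080-NT cells. Activity was normalized to DMSO wells and cell-free media wells; concentration-response curves were fitted and assigned curve classes.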
TDP1 cell CPT: DT40-hTDP1 cell growth loss with CPT | AID 686979 | Potency, µM (highest dose often 46.2 µM), without a hit: at the highest dose activity change, negative = growth inhibition, most hits filed as inhibitors | chicken DT40 Tdp1-/-;hTDP1 cells + 20 nM CPT, ATP luminescence, 48 h | 420,000 tested, 12% active; note: nearly all actives have a fitted effect of over 55% in size
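Chicken DT40 Tdp1-/- cells complemented with human TDP1, 400 cells/well, exposed to compounds plus 20 nM camptothecin for at least 48 h at 37 C; viability read as ATP content by CellTiter-Glo luminescence.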
KB-V1 cytotox: kills drug-selected multidrug resistant KB-V1 cells | KB-V1 MDR cells viability, CellTiter-Glo, 72 h | Potency, µM (top dose mostly 46.1 µM), actives largely listed as cytotoxic | 400,000 tested, 3.4% active; note: nearly all actives have a fitted effect of over 60% in size
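Following 72 h at 37 degrees C with compound, KB-V1 cell viability was read by CellTiter-Glo luminescence, medium being phenol-red-free DMEM plus 10% FBS; concentration-response parameters came from normalized, curve-fitted qHTS data.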
* marks the source's active call; other numbers are inactive results; i = inactive; ? = inconclusive; . = not tested or not shown. An excerpt weighted towards active compounds, which were near 19% of everything screened. Calls come from the whole dose curve; as a rule, active = well fitted curve in the direction sought with a large enough effect; inconclusive = small, poorly fitted or top-dose-only effect, or another doubt; inactive = no such curve, though single readings can be large; an effect the other way counts as inactive or inconclusive. Unless noted, % is set by controls: 0 for no effect and ±100 for the full control effect; potency is the fitted concentration of half-maximal effect.

SMILES | DT40 TDP1 no CPT | KB-3-1 cytotox | HT1080 IDH1KD tx | HT1080NT lethal | TDP1 cell CPT | KB-V1 cytotox
Cc1cccc(NCCC(=O)c2ccc([N+](=O)[O-])cc2)c1C | ? | i | -7% | -10% | 4.6µM* | i
COc1ccc(CCNC(=O)c2cccc(NS(=O)(=O)c3ccccc3F)c2)cc1OC | -10% | . | -1% | 1% | 2% | .
CC1CCN(Cc2ccc(NC(=O)C3CCN(c4nnc(-n5cccc5)s4)CC3)cc2)CC1 | ? | i | -10% | -15% | 18µM* | i
COc1cccc(NC(=O)COC(=O)c2ccccc2SCC(=O)N2CCCC2)c1 | -5% | ? | 9% | 1% | 1% | ?
CC(C)(C)c1ccc(C(=O)OC/C(O)=C(\C#N)c2nc3ccccc3s2)cc1 | ? | i | 8% | 12% | ? | i
Cc1nc(C)c(-c2ccc(SCC(=O)Nc3cccc(Cl)c3)nn2)s1 | ? | i | -18% | -2% | 26µM* | i
CCOC(=O)c1c(-c2ccccc2)oc2ccc(NS(=O)(=O)c3ccccc3)cc12 | -29% | i | . | . | ? | ?
COC(=O)c1c[nH]c2c1-c1cc(C(=O)OCc3ccccc3)n(S(=O)(=O)c3ccc(C)cc3)c1C(=O)C2=O | 0.58µM* | 2.9µM* | 21µM* | ? | 0.58µM* | 5.8µM*
Cc1onc(-c2ccccc2)c1C(=O)N/N=C/C(Br)=C/c1ccccc1 | 9.2µM* | ? | -16% | 2% | 6.5µM* | 15µM*
CCC1Oc2ccccc2N(CC(=O)NCCC2=CCCCC2)C1=O (stereo not drawn) | 26µM* | i | -7% | -1% | 16µM* | i
Cc1nnc(SCC(=O)Nc2ccc3c(c2)OCCO3)n1N | -7% | i | 8% | 5% | -2% | i
CCOc1nc2cccc(C(=O)OC(C)OC(=O)OC3CCCCC3)c2n1Cc1ccc(-c2ccccc2-c2nn[nH]n2)cc1 (stereo not drawn) | 23µM* | . | . | . | ? | .
C[C@]12c3[nH]c4ccccc4c3CCN1C(=O)C(CC(=O)NCc1ccco1)C[C@@H]2C(=O)N1CCCCC1 (stereo partly drawn) | ? | i | -4% | -2% | ? | i
COc1cccc(C(=O)Nc2c3c(nc4c2CCC4)CCCC3)c1 | -25% | i | 8% | 0% | -13% | 15µM*
Cc1cc(C(=O)COC(=O)C2=COCCO2)c(C)n1-c1ccc2c(c1)OCO2 | ? | i | -11% | -9% | ? | i
O=c1cc(-c2ccccc2Cl)oc2ccc([N+](=O)[O-])c(O)c12 | ? | i | -4% | 2% | ? | i
Cc1nc2c(-c3ccccc3)c(C)nn2c(C)c1CCC(=O)NCc1ccccc1 | ? | i | . | . | -21% | i
N=c1c(S(=O)(=O)c2ccc(Cl)cc2)cc2c(=O)n3ccccc3nc2n1CCN1CCOCC1 | -10% | i | 2% | 12% | 2% | 13µM*
O=C(Cc1c(Cl)cccc1Cl)OCC(=O)N1CCN(C(=O)c2ccco2)CC1 | -3% | i | -1% | 4% | -1% | i
Cc1nc(C)c(-c2ccc(SCC(=O)Nc3ccc(Br)cc3)nn2)s1 | ? | . | . | . | 21µM* | .
COC(=O)c1c(SCC(=O)Nc2ccccc2OC)[nH]c2ccccc2c1=O | ? | ? | . | . | 23µM* | ?
COC(=O)C[C@@H]1C[C@H]2c3cc(NS(=O)(=O)c4ccccc4)ccc3O[C@H]2[C@@H](CO)O1 | -6% | i | 1% | 10% | 0% | i
O=C(CCCN1C(=O)/C(=C/c2ccccc2Cl)SC1=S)N1CCCC1 | 21µM* | i | -1% | -7% | ? | i
CCN(C(=O)c1ccc2c(Cl)c3c(nc2c1)CCC3)c1ccc(C)c(C)c1 | 21µM* | ? | ? | ? | 21µM* | ?
c1ccc2c(c1)[nH]c1c(NCC3CCCO3)ncnc12 (stereo not drawn) | 15µM* | i | ? | 0% | ? | ?
SMILES | DT40 TDP1 no CPT | KB-3-1 cytotox | HT1080 IDH1KD tx | HT1080NT lethal | TDP1 cell CPT | KB-V1 cytotox
COCCOC(=O)c1c(C)oc2ccc(OC(=O)c3c(OC)cccc3OC)cc12 | 16µM* | i | 18% | 12% | ? | ?
CCC(=O)N1CCC1(C)C(=O)Nc1cccc2cccnc12 (stereo not drawn) | -16% | i | 1% | 11% | 1% | i
O=C(Nc1ccccc1-c1ccccc1)c1ccc(=O)[nH]n1 | -25% | i | ? | ? | -27% | i
CC(C)CNC(=O)c1ccc2c(c1)C(=O)N(Cc1ccco1)C2=O | 2% | i | 9% | 6% | 2% | ?
COc1ccc(/C=C/c2nc(C#N)c(N3CCN(c4ccccc4)CC3)o2)cc1OC | -12% | . | . | . | -12% | .
CCN(C(=O)COn1nnc2ccc(S(=O)(=O)N(C)C)cc21)C1CCS(=O)(=O)C1 (stereo not drawn) | -16% | i | 3% | -3% | 2% | i
Cc1cc(C)cc(NC(=O)CN2C(=O)c3ccccc3Sc3ncccc32)c1 | ? | i | . | . | ? | i
O=C(CCl)Nc1ccc2c(c1)OCO2 | ? | 15µM* | 18µM* | 9.2µM* | 13µM* | ?
COC1=CC(=O)C(C(=O)c2ccccc2)=CC1=O | 5.8µM* | . | . | . | ? | .
COc1ccccc1-c1nc(C#N)c(N2CCN(Cc3ccccc3)CC2)o1 | 23µM* | i | -2% | -18% | ? | i
Cc1ccn2c(=O)nc(SCC(=O)NC3CCCC3)nc2c1 | -13% | i | -11% | -9% | -28% | i
CCOC(=O)c1nc(Nc2ccc(C(C)=O)cc2)c2ccccc2n1 | 15µM* | i | 4% | -4% | 16µM* | ?
CCOC(=O)C1=C(N)Oc2ccc3ccccc3c2C1c1ccc(O)c(OC)c1 (stereo not drawn) | ? | i | ? | 21µM* | -9% | i
Cc1ccccc1-c1nc(CS(=O)(=O)CC(=O)NCCc2ccccc2)c(C)o1 | -26% | i | -3% | -2% | ? | i
O=C(NC(=S)Nc1ccc(F)c(Cl)c1)C1CC1 | -1% | i | -9% | -8% | -3% | i
